Assay results taken from article PMC5540273 (PLoS ONE, 2017).
Like-named read-outs stand apart in the source and are kept apart here.

What was measured:
PKAC-alpha = system: T1, PKAC-alpha; details: concentration: 1 μM, replicates: in singlicate; n = 1
T1 construct: gene PRKACA

PKAC-beta = system: T2, PKAC-beta; details: concentration: 1 μM, replicates: in singlicate; n = 1
T2 construct: gene PRKACB

PKMYT1 = details: concentration: 1 μM, replicates: in singlicate; n = 1
PKN1 = details: concentration: 1 μM, replicates: in singlicate; n = 1
PKN2 = details: concentration: 1 μM, replicates: in singlicate; n = 1
PLK1 = details: n = 1
PLK2 = details: concentration: 1 μM, replicates: in singlicate; n = 1
PLK3 = details: concentration: 1 μM, replicates: in singlicate; n = 1
PLK4 = details: concentration: 1 μM, replicates: in singlicate; n = 1
PRKCD = details: concentration: 1 μM, replicates: in singlicate; n = 1
[1] = concentration: 1 μM, replicates: in singlicate
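Also: KINOMEscan kinase panel screen.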

SMILES | %Inh (PKAC-alpha) [%] | %Inh (PKAC-beta) [%] | %Inh (PKMYT1) [%] | %Inh (PKN1) [%] | %Inh (PKN2) [%] | %Inh (PLK1; [1]) [%] | %Inh (PLK2) [%] | %Inh (PLK3) [%] | %Inh (PLK4) [%] | %Inh (PRKCD) [%] | %Inh (PLK1; 1 µM) [%]
O=C(Nc1n[nH]c2nc(-c3ccccc3)c(Br)cc12)C1CC1 [SB-708998] | 0 | 2 | 8 | 21 | 0 | 10 | 0 | 0 | 2 | 0 | –
Cc1nc(N(C)[C@H]2CN(C(=O)CC#N)CC[C@H]2C)c2cc[nH]c2n1 | 17 | 0 | 4 | 0 | 12 | 0 | 5 | 0 | 0 | 2 | –
COC(=O)c1c(-c2ccccc2)c2cc(Br)ccc2c(=O)n1Cc1ccc(NC(=O)CCC(=O)O)cc1 | 33 | 0 | 10 | 0 | 0 | 0 | 14 | 5 | 15 | 0 | –
Cc1nn2c(=O)cc(N3CCOCC3)nc2n1Cc1cccc(Cl)c1Cl [GSK2342769] | 7 | 7 | 1 | 36 | 0 | 5 | 0 | 0 | 0 | 0 | –
CCc1ccc(-c2ccc3c(c2)-c2nn(C)cc2S(=O)(=O)N3C)cc1 | 0 | 0 | 0 | 0 | 0 | 8 | 0 | 56 | 0 | 14 | –
CCC(=O)c1c(-c2ccccc2)c2cc(Cl)ccc2c(=O)n1Cc1cc(S(C)(=O)=O)n(CC(F)F)n1 | 0 | 0 | 0 | 0 | 0 | 0 | 24 | 13 | 0 | 9 | –
COc1cc2ncn(-c3cc(OCc4ccncc4)c(C(N)=O)s3)c2cc1OC [GSK336313] | 0 | 0 | 0 | 31 | 0 | – | 96.6 | 55 | 7 | 0 | 81
COc1cccc(-n2cnc3c(N)ncnc32)c1 [SKF-97416] | 11 | 20 | 10 | 0 | 24 | 58 | 43 | 18 | 21 | 6 | –
Cc1nnc(-c2ccc3ncn(-c4ccc(S(C)=O)cc4)c3c2)o1 (centres unmarked) | 12 | 0 | 0 | 0 | 0 | 0 | 0 | 9 | 14 | 0 | –
COC(=O)c1c(-c2ccccc2)c2cc(C)ccc2c(=O)n1Cc1ccccc1 | 0 | 0 | 13 | 0 | 0 | 0 | 0 | 0 | 0 | 3 | –
CCn1c(-c2nonc2N)nc2ccccc21 [SB-693162/GW549034] | 0 | 0 | 0 | 0 | 0 | 62 | 21 | 34 | 30 | 0 | –
COC(=O)c1c(-c2ccccc2)c2cc(Br)ccc2c(=O)n1Cc1ccc(S(C)(=O)=O)cc1 | 11 | 0 | 0 | 1 | 0 | 0 | 17 | 15 | 32 | 0 | –
Nc1nccc2scc(-c3ccc4c(c3)CCN4C(=O)Cc3ccccc3)c12 [GSK2576924] | 8 | 0 | 1 | 0 | 0 | 6 | 1 | 0 | 6 | 0 | –
Cc1nnc(-c2ccc(C)c(-c3ccc(C(=O)O)cc3)c2)o1 [GW608005] | 0 | 0 | 0 | 28 | 0 | 0 | 0 | 0 | 0 | 0 | –
COc1cccc(C2=C(N(C)c3ccccc3)C(=O)NC2=O)c1 [SB-334865] | 0 | 0 | 1 | 0 | 0 | 0 | 0 | 0 | 17 | 0 | –
COc1cc2nccc(Nc3ccc(OCc4ccc(NC(C)=O)cc4)cc3)c2cc1OC.Cl [GW440135] | 0 | 0 | 0 | 44 | 0 | 12 | 0 | 0 | 0 | 11 | –
CCC(=O)c1c(-c2ccccc2)c2cc(Cl)ccc2c(=O)n1Cc1cc(S(C)(=O)=O)n(CC(N)=O)n1 | 0 | 0 | 0 | 1 | 8 | 0 | 0 | 0 | 0 | 6 | –
CCn1c(-c2ccoc2)nc2cnccc21 [SB-733887] | 0 | 0 | 0 | 7 | 0 | 5 | 0 | 0 | 15 | 0 | –

SMILES | %Inh (PKAC-alpha) [%] | %Inh (PKAC-beta) [%] | %Inh (PKMYT1) [%] | %Inh (PKN1) [%] | %Inh (PKN2) [%] | %Inh (PLK1; [1]) [%] | %Inh (PLK2) [%] | %Inh (PLK3) [%] | %Inh (PLK4) [%] | %Inh (PRKCD) [%] | %Inh (PLK1; 1 µM) [%]
COc1ccc(-n2cnc3c(N)ncnc32)cc1 [SKF-97236] | 0 | 19 | 17 | 46 | 0 | 18 | 3 | 2 | 1 | 9 | –
Nc1ncnc2c1ncn2-c1cccc2ccccc12 [SKF-97184] | 10 | 0 | 0 | 0 | 0 | 28 | 18 | 9 | 0 | 16 | –
COc1ccc(-c2cc3c(C)nc(N)nc3n([C@H]3CC[C@H](OCCO)CC3)c2=O)cn1 | 3 | 0 | 0 | 5 | 0 | 0 | 0 | 0 | 1 | 2 | –
O=C1NC(=O)C(c2ccccc2)=C1Nc1cccc(O)c1 [SB-390534] | 0 | 5 | 0 | 0 | 21 | 0 | 20 | 27 | 11 | 5 | –
CN1C(=O)C(Nc2ccccc2)=C(c2ccccc2)C1=O [SB-300079] | 2 | 0 | 2 | 0 | 0 | 4 | 12 | 16 | 0 | 7 | –
COc1cc2ncn(-c3cc(OCc4ccncc4Br)c(C(N)=O)s3)c2cc1OC [GW854278] | 0 | 0 | 0 | 10 | 0 | 99.9 | 99.7 | 99.2 | 4 | 7 | –
Cc1ccc(-c2ccc3c(ccc4sc5c(c43)NC[C@@H](C)N=C5N(C)C)n2)cn1 | 0 | 0 | 0 | 0 | 0 | 0 | 0 | 0 | 0 | 0 | –
Nc1nc(N)c2nc(-c3ccccc3)[nH]c2n1 [SKF-12778] | 7 | 9 | 2 | 43 | 23 | 0 | 0 | 0 | 0 | 11 | –
Nc1ncnc2c1ncn2-c1cccc(F)c1 [SKF-97560] | 21 | 0 | 0 | 4 | 0 | 34 | 22 | 25 | 9 | 1 | –
CC(C)(C)c1ccc(C(=O)Nc2cn3cc(-c4ccccc4)ccc3n2)cc1 | 0 | 7 | 0 | 0 | 16 | 0 | 0 | 13 | 40 | 0 | –
O=c1cc(N2CCOCC2)nc2n(Cc3ccc(F)c(Cl)c3)ccn12 [GSK2297099] | 0 | 0 | 10 | 11 | 0 | 54 | 0 | 6 | 0 | 0 | –
Cc1c(Cn2c(C)nn3c(=O)cc(N4CCO[C@H](C)C4)nc23)cccc1C(F)(F)F [GSK2373690] | 0 | 11 | 11 | 0 | 0 | 0 | 0 | 0 | 0 | 0 | –
CCc1nc(-c2cccc(C)c2)c(-c2ccncc2)s1 | 0 | 7 | 8 | 6 | 0 | 0 | 0 | 14 | 0 | 0 | –
COc1cccc(C2=C(Nc3cccc(C(=O)O)c3)C(=O)NC2=O)c1 [SB-390770] | 0 | 0 | 11 | 22 | 0 | 6 | 0 | 0 | 10 | 29 | –
OCCCNc1nccc(-c2c(-c3cccc(C(F)(F)F)c3)nn3cc(C(F)(F)F)ccc23)n1 [GW630813] | 0 | 0 | 0 | 0 | 0 | 0 | 0 | 0 | 12 | 0 | –
O=C(NCc1cccs1)c1cc(C(=O)c2c(Cl)cccc2Cl)c[nH]1 [GW823670] | 6 | 3 | 0 | 0 | 0 | 0 | 0 | 0 | 0 | 0 | –
O=C(Nc1n[nH]c2cc(-c3ccccc3F)ccc12)C1CC1 [SB-733371] | 0 | 20 | 0 | 0 | 14 | 0 | 0 | 3 | 9 | 0 | –
